Measured values: PubChem BioAssay (NCATS)
Values joined by “and” are separate entries in the source; they are usually repeats but may differ in a detail not shown here. Equal entries are not always repeated. Inconclusive results are not listed. Where a call stands in place of a potency, no number is given. Where a structure was tested more than once in an assay, its records may differ in their call. Active and inactive are the calls of the source. The call rests on the fitted dose curve; in most records, active means well fitted curve in the direction sought with a large enough effect; inconclusive means small, poorly fitted or top-dose-only effect, or another doubt; inactive means no such curve, though single readings can be large; an effect the other way counts as inactive or inconclusive. Peptide text beside a SMILES is read from it.

Assays:
[1] = target: Cytochrome P450 3A7 (Homo sapiens) (UniProt P24462); experiment: Cytochrome P450 family 3 subfamily A member 7 (CYP3A7) small molecule antagonists: luciferase biochemical qHTS assay (AID 1963596); further: nearly all actives have a fitted effect of over 40% in size
Sequence of Cytochrome P450 3A7 (Homo sapiens) (P24462 whole entry, looked up): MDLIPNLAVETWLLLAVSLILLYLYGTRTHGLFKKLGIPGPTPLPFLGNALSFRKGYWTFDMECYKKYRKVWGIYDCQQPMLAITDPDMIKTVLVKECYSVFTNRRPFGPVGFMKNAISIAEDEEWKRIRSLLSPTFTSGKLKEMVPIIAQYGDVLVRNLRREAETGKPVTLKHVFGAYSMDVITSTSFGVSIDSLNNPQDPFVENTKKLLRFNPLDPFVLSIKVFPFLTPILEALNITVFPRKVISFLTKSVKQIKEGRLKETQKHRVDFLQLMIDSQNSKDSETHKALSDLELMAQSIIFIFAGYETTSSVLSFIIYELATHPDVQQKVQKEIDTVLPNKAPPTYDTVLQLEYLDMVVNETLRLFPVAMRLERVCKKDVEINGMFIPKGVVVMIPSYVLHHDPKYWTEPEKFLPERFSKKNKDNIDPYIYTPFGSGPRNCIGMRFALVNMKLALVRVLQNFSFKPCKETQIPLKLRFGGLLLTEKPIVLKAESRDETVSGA
Summary of the method: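 P450-Glo luminescent assay: CYP3A7 enzyme converts a proluciferin substrate to luciferin, detected by luciferase reagent; light proportional to activity. Compounds in DMSO preincubated 10 min with enzyme-substrate mix at room temperature, then NADPH regeneration added for 1 h.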

[2] = Viability qHTS for spleen associated tyrosine kinase inhibitor (SYKi) naive MV4-11 cells (AID 1963823); further: nearly all actives have a fitted effect of over 40% in size; further: potency means the concentration at half of the fitted maximal effect
Summary of the method: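 SYK inhibitor-naive MV4-11 cells, 500 per well, exposed to compounds for 72 hr at 37 C, 5% CO2. Viability read as CellTiter-Glo luminescence after 10 min at room temperature.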

[3] = Viability qHTS for spleen associated tyrosine kinase inhibitor (SYKi) drug resistant MV4-11 cells (AID 1963824); further: nearly all actives have a fitted effect of over 35% in size; further: potency means the concentration at half of the fitted maximal effect
Summary of the method: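 SYK inhibitor-resistant MV4-11 AML cells, 500 per well, added to predispensed compounds and incubated 72 hr at 37 C, 5% CO2. Viability measured by CellTiter-Glo luminescence after 10 min at room temperature.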

[4] = Quantitative highthroughput screen to assess conditional lethalithy of NOMO1 cells grown in RPMI1640 with untreated serum (RPMI+s) (AID 1963876); further: nearly all actives have a fitted effect of over 35% in size; further: potency means the concentration at half of the fitted maximal effect
Summary of the method: (§1)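 Each medium arm—HPLM with 10% dialyzed FBS, or RPMI1640 with 5 mM glucose and 10% untreated or dialyzed FBS—was screened against an 11-point, 3-fold compound titration for 48 h at 37 °C, with CellTiter-Glo luminescence as endpoint.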

[5] = Quantitative highthroughput screen to assess conditional lethalithy of NOMO1 cells grown in RPMI1640 with dialyzed fetal bovine serum (RPMI+ds) (AID 1963877); further: nearly all actives have a fitted effect of over 30% in size; further: potency means the concentration at half of the fitted maximal effect; on Viability: series mostly up to about 46 µM
Summary of the method: as §1

[6] = Quantitative highthroughput screen to assess conditional lethalithy of NOMO1 cells grown in Human Plasma-Like Medium with dialyzed fetal bovine serum (HPLM+ds) (AID 1963878); further: nearly all actives have a fitted effect of over 35% in size; further: potency means the concentration at half of the fitted maximal effect
Summary of the method: as §1

[7] = Quantitative highthroughput screen to assess conditional lethalithy of P12 Ichikawa cells grown in Human Plasma-Like Medium with dialyzed fetal bovine serum (HPLM+ds) (AID 1963879); details: Potency: viability; further: nearly all actives have a fitted effect of over 35% in size; further: potency means the concentration at half of the fitted maximal effect; on Viability: series mostly up to about 46 µM
Summary of the method: as §1

[8] = Quantitative highthroughput screen to assess conditional lethalithy of P12 Ichikawa cells grown in RPMI1640 with dialyzed fetal bovine serum (RPMI+ds) (AID 1963880); details: Potency: P12-Ichikawa viability; further: nearly all actives have a fitted effect of over 35% in size; further: potency means the concentration at half of the fitted maximal effect
Summary of the method: as §1

[9] = Quantitative highthroughput screen to assess conditional lethalithy of P12 Ichikawa cells grown in RPMI1640 with untreated serum (RPMI+s) (AID 1963881); details: Potency: viability; further: nearly all actives have a fitted effect of over 35% in size; further: potency means the concentration at half of the fitted maximal effect; on Viability: series mostly up to about 46 µM
Summary of the method: as §1

[10] = Quantitative highthroughput screen to assess conditional lethalithy of SEM cells grown in Human Plasma-Like Medium with dialyzed fetal bovine serum (HPLM+ds) (AID 1963882); further: nearly all actives have a fitted effect of over 35% in size; further: potency means the concentration at half of the fitted maximal effect; on Viability: series mostly up to about 46 µM
Summary of the method: as §1

[11] = Quantitative highthroughput screen to assess conditional lethalithy of SEM cells grown in RPMI1640 with unreated serum (RPMI+s) (AID 1963883); further: nearly all actives have a fitted effect of over 35% in size; further: potency means the concentration at half of the fitted maximal effect
Summary of the method: as §1

[12] = Quantitative highthroughput screen to assess conditional lethalithy of SEM cells grown in RPMI1640 with dialyzed fetal bovine serum (RPMI+ds) (AID 1963884); further: nearly all actives have a fitted effect of over 35% in size; further: potency means the concentration at half of the fitted maximal effect; on Viability: series mostly up to about 46 µM
Summary of the method: as §1

[13] = Cellular viability qHTS for adrenocortical cancer (ACC) cell line SW-13 (AID 1963989); details: SW-13 ACC cells viability, CellTiter-Glo, 48 h; activity (max response): stronger effect = lower value; further: nearly all actives have a fitted effect of over 65% in size; further: potency means the concentration at half of the fitted maximal effect;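 on activity (max response): cells grown in serum-free medium with ITS supplement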
Summary of the method: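 SW-13 cells in ITS-supplemented serum-free DMEM were plated overnight, then exposed for 48 h at 37C to compound titrations (up to 46 uM final). Viability was read by CellTiter-Glo luminescence; four-parameter logistic fits gave IC50 and efficacy.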

[14] = Cellular viability qHTS for adrenocortical cancer (ACC) cell line NCI-H295R (AID 1963990); further: nearly all actives have a fitted effect of over 60% in size
Summary of the method: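 Luminescent ATP read-out (CellTiter-Glo, 20 min RT) after 48 h drug exposure of NCI-H295R cells; a titration up to 46 uM final. Data normalized to doxorubicin (100% inhibition) and DMSO (0%); 4-parameter fit gives IC50, max response.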

Row | SMILES | Potency [1] | Potency [2] | Potency [3] | Potency [4] | Potency [5] | Potency [6] | Potency [7] | Potency [8] | Potency [9] | Potency [10] | Potency [11] | Potency [12] | activity (max response) [13] | Potency [14] | Potency [13]
1 | CNS(=O)(=O)CCc1ccc2[nH]cc(C3CCN(C)CC3)c2c1 | inactive | inactive | inactive | inactive | inactive | inactive | inactive | inactive | inactive | inactive | inactive | inactive | -14.7% (inactive) | inactive | –
2 | Nc1ccn([C@@H]2CS[C@H](CO)O2)c(=O)n1 | inactive | inactive | inactive | inactive | inactive | inactive | inactive | inactive | inactive | inactive | inactive | inactive | 7.41% (inactive) | inactive | –
3 | Nc1nc(F)nc2c1ncn2[C@@H]1O[C@H](CO)[C@@H](O)[C@@H]1O | inactive | 10.5 µM (active) and 16.8 µM (active) and 14.6 µM (active) | 13.2 µM (active) and 14.6 µM (active) | 469 nM (active) | 372 nM (active) | 418 nM (active) | 469 nM (active) | 372 nM (active) | 526 nM (active) | – | 105 nM (active) | 74.3 nM (active) | – | – | –
4 | Nc1cc(C(Cl)=C(Cl)Cl)c(S(N)(=O)=O)cc1S(N)(=O)=O | inactive | inactive | inactive | 7430 nM (active) | 7430 nM (active) | 1870 nM (active) | 1180 nM (active) | 5260 nM (active) | 7430 nM (active) | 7.43 µM (active) | 2960 nM (active) | 4180 nM (active) | -17% (inactive) and 6.7% (inactive) | inactive | –
5 | Clc1cccc(Cl)c1NC1=NCCN1 | inactive | inactive | inactive | inactive | inactive | inactive | inactive | inactive | inactive | inactive | inactive | inactive | 13.1% (inactive) | inactive | –
6 | N[C@@H]1CONC1=O | inactive | inactive | inactive | inactive | inactive | inactive | inactive | inactive | inactive | inactive | inactive | inactive | 0.98% (inactive) and -6.89% (inactive) | inactive | –
7 | NS(=O)(=O)c1cc(Cl)c(Cl)c(S(N)(=O)=O)c1 | inactive | inactive | inactive | inactive | inactive | inactive | inactive | inactive | inactive | – | – | – | -6.34% (inactive) | inactive | –
8 | NC(=O)c1cnccn1 | inactive | inactive | inactive | inactive | inactive | inactive | inactive | inactive | inactive | inactive | inactive | inactive | 14.3% (inactive) and 8.02% (inactive) | inactive | –
9 | O=C1CCC(N2C(=O)c3ccccc3C2=O)C(=O)N1 (stereo not given) | inactive | inactive | inactive | inactive | inactive | inactive | inactive | inactive | inactive | inactive | – | inactive | 13.3% (inactive) and -15.2% (inactive) | inactive | –
10 | C1Cc2[nH]nc(-c3nn[nH]n3)c2C1 | inactive | inactive | inactive | inactive | inactive | inactive | inactive | inactive | inactive | inactive | inactive | inactive | 1.5% (inactive) | inactive | –
11 | CCn1cc(C(=O)O)c(=O)c2cc(F)c(N3CCNC(C)C3)c(F)c21 (stereo not given) | inactive | inactive | inactive | inactive | inactive | inactive | inactive | inactive | – | inactive | inactive | – | -4.05% (inactive) and -10.4% (inactive) | inactive | –
12 | Cc1cnc(CNC(=O)c2c(=O)c3ccc(N4CCCN(C)CC4)nc3n3c2sc2ccccc23)cn1 | inactive | 841 nM (active) | 1.68 µM (active) | inactive | inactive | inactive | inactive | 10200 nM (active) | – | – | 2880 nM (active) | – | – | – | –
13 | Nc1nnc(-c2cccc(Cl)c2Cl)c(N)n1 | inactive | inactive | inactive | inactive | inactive | inactive | inactive | inactive | inactive | inactive | inactive | inactive | 1.68% (inactive) and 0.0596% (inactive) | inactive | –
14 | CCOC(=O)C1=C(N)Oc2ccc(Br)cc2C1C(C#N)C(=O)OCC (stereo not given) | inactive | 13.2 µM (active) and inactive | 8.33 µM (active) and 11.6 µM (active) | inactive | inactive | inactive | inactive | inactive | inactive | inactive | – | – | -2.87% (inactive) | inactive | –
15 | O=c1oc2c(O)c(O)cc3c(=O)oc4c(O)c(O)cc1c4c23 | inactive | inactive | inactive | inactive | inactive | inactive | inactive | – | inactive | inactive | inactive | inactive | 9.27% (inactive) and 2.22% (inactive) | inactive | –
16 | COC(=O)[C@H](Cc1ccccc1)NC(=O)[C@@H](N)CC(=O)O (H-Asp-Phe-OMe) | inactive | inactive | inactive | inactive | inactive | inactive | inactive | – | inactive | inactive | inactive | inactive | 0.253% (inactive) and -5.37% (inactive) | inactive | –
17 | COc1ccc(C2(C#N)CCC(C(=O)O)CC2)cc1OC1CCCC1 (stereo not given) | inactive | inactive | inactive | inactive | inactive | inactive | inactive | inactive | inactive | inactive | inactive | inactive | 2.89% (inactive) | inactive | –
18 | CN(C)CC(=O)N1CCC(c2ccc(NC(=O)c3ncc(C#N)[nH]3)c(C3=CCCCC3)c2)CC1 | inactive | 73.1 nM (active) and 74.2 nM (active) | 41.1 nM (active) and 148 nM (active) | inactive | inactive | inactive | inactive | inactive | inactive | – | – | – | – | – | –
19 | COC[C@H](NC(=O)c1cnc(C)s1)C(=O)N[C@@H](COC)C(=O)N[C@@H](Cc1ccccc1)C(=O)[C@@]1(C)CO1 | inactive | 66.1 nM (active) | 0.0833 µM (active) | 469 nM (active) | 469 nM (active) | 332 nM (active) | 235 nM (active) | 235 nM (active) | 264 nM (active) | – | 83.3 nM (active) | 83.3 nM (active) | – | – | 316 nM (active)
20 | Cc1cnc(NC(=O)C2=C(O)c3ccccc3S(=O)(=O)N2C)s1 | inactive | inactive | inactive | inactive | inactive | inactive | inactive | inactive | inactive | inactive | inactive | inactive | 12.3% (inactive) [middle of 4 runs] | inactive | –
21 | N=c1nc(N2CCCCC2)cc(N)n1O | inactive | inactive | inactive | inactive | inactive | inactive | inactive | inactive | inactive | – | – | – | 5.33% (inactive) | inactive | –
22 | CC(C[N+](C)(C)C)OC(N)=O (stereo not given) | inactive | inactive | inactive | inactive | inactive | inactive | inactive | inactive | inactive | inactive | inactive | inactive | 2.28% (inactive) and -2.17% (inactive) | inactive | –
23 | OC[C@H]1O[C@@H](OCCc2ccc(O)cc2)[C@H](O)[C@@H](O)[C@H]1O | inactive | inactive | inactive | inactive | inactive | inactive | inactive | inactive | inactive | inactive | – | inactive | -16.3% (inactive) | – | –
24 | CC[C@H](NC(C)C)[C@H](O)c1ccc(O)c2[nH]c(=O)ccc12 | inactive | inactive and 525 nM (active) | inactive | inactive | inactive | inactive | inactive | inactive | inactive | – | inactive | inactive | 3.1% (inactive) and 13.3% (inactive) | inactive | –
